Sampled rows, rich in hits. Any-hit rate of the full collection: about 6.8%.
MK inhibit: inhibitors of Streptococcus pneumoniae mevalonate kinase. purified MK, PK/LDH-coupled NADH absorbance 340 nm. inhibition, % at 10 µM. hit rate 0.48% among 65,000. AID 555;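 active = ranked among the strongest by inhibition in the single 10 µM screen, a fixed top-ranked set picked for dose follow-up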
Spn DPM-DC inh: inhibitors of Streptococcus pneumoniae diphosphomevalonate decarboxylase | purified DPM-DC, PK/LDH coupled NADH fluorescence | calls only at 10 µM | hit rate 0.49% among 65,000 | AID 556;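 active = the 320 compounds with the highest percent inhibition in the single-dose primary screen, excluding strongly autofluorescent ones, cut at about 32% in these data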;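 also: kinetic rate of NADH fluorescence loss reporting ADP formed by the decarboxylase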
A340 absorber: compounds absorbing at 340 nm; 65,000 tested, under 10 active; compound absorbance at 340 nm, fold over control; fold change at 10 µM;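 active = at 10 µM dose, initial 340 nm absorbance at least 2 fold that of control wells; inactive = change under 2 fold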;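 also: initial absorbance extrapolated from kinetic A340 decline of NADH oxidation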
NADH enzymes: inhibitors of enzymes used to reach an NAD/NADH endpoint; AID 774; hit rate 0.02% among 65,000; coupled PK/LDH NADH assays, four targets; IC50, µM (titrated, usually from 10 µM), for the others: at the highest dose inhibition;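 active = single-dose screening hits from any of four coupled enzyme assays that gave an IC50 when retested across doses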;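 also: the DPM-DC format reads NADH fluorescence rather than 340 nm absorbance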
Autofluor 339: intrinsic fluorescence of library compounds, ex339/em460 – biochemical, MLSMR library, data from DPM-DC assay, artefact control, profiling panel | compound autofluorescence, ex339/em460 nm, NADH buffer; hits give high values; 1 = no-compound wells, NADH background | fluorescence fold increase at 10 µM | hit rate 5.5% among 65,000 | AID 709;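 active = at 10 µM, mean starting fluorescence two-fold or more over control wells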;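 also: signal is the first read of a kinetic run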
PMK inhibit: S. pneumoniae PMK inhibition; AID 539; inhibition, % at 10 µM; purified PMK, PK/LDH-coupled NADH absorbance 340 nm; hit rate 0.49% among 65,000;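 active = top-ranked compounds by inhibition in the single 10 µM screen, taking a fixed number of the strongest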;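 also: 0% = full reaction with DMSO carrier and 100% = background rate without enzyme reaction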
* hit, by the source's call; i = inactive; x = no result given; + = active, no number.

SMILES | MK inhibit | Spn DPM-DC inh | A340 absorber | NADH enzymes | Autofluor 339 | PMK inhibit
CCC(=O)N1CN(S(=O)(=O)c2ccc(C)cc2)CC1C (centres undefined) | 0 | i | 1 | 5% | 1 | 14
COc1ccc(-c2cc(C(F)(F)F)nc(N3CCOCC3)n2)cc1OC | 11 | i | 1.1 | 6% | 1.5 | 0
CC(C)Cn1cc(C(=O)NCc2cccs2)c2c3ccccc3n(C)c2c1=O | 3 | i | 1.1 | 8% | 2.6* | 8
CC(C)(C)OC(=O)N1CC2Cc3[nH]c(=O)ccc3C(C2)C1 (centres undefined) | 5 | i | 1 | 2% | 1.1 | 0
COC(=O)c1ccc(CSc2ccc3nnc(-c4ccc(OC)c(OC)c4)n3n2)o1 | 9 | i | 0.99 | 8% | 1.1 | 14
CCOC(=O)Nc1ccc2c(C)cc(=O)oc2c1 | 12 | x | 1.2 | 9% | 3.7* | 5
CCCC(=O)C1=C(c2ccccc2)C(C#N)(C#N)C(C#N)=C1N | 13 | i | 1.1 | 8% | 1.2 | 2
Cc1n[nH]c(=S)n(/N=C/c2ccccn2)c1=O | 11 | i | 1.1 | 23% | 1.1 | 43*
CSc1cccc(NS(=O)(=O)c2ccc3c(c2)oc(=O)n3C)c1 | 11 | i | 1 | 9% | 1 | 16
O=C(CCCc1ccccc1)N1CCc2ccccc21 | 9 | i | 1.1 | 3% | 1.1 | 0
Cc1coc2cc3oc(=O)c4c(c3cc12)CCCC4 | 6 | i | 1.1 | 4% | 1.8 | 1
CC(=O)n1c2ccccc2c2c1c1ccccc1n2C | 2 | x | 1.1 | 7% | 2.1* | 12
COc1ccc(-c2cc(C(N)=O)nc(N3CCCCCC3)n2)cc1 | 7 | x | 1.1 | 9% | 3.5* | 11
Nc1ccccc1-c1nc2ccccc2[nH]1 | 7 | x | 1.1 | 7% | 3.8* | 7
Cc1occc1C(=O)NC1CCCCCC1 | 5 | i | 1 | 6% | 1.1 | 12
O=C(NC1CCCC1)c1ccc2nc(-c3ccco3)c(-c3ccco3)nc2c1 | 20 | i | 1 | 17% | 2.9* | 19
CN1CCN(CCNC(=O)c2cc3c(=O)n(C)c4ccccc4c3n2C)CC1 | 3 | + | 1.1 | 18% | 1.8 | 14
Cc1cc(N2CCN(c3ccccc3F)CC2)nc2cc(O)ccc12 | 7 | i | 1.1 | 5% | 3.1* | 7
Cn1c(NCCO)nc2c(c1=O)C1(CCCCC1)Cc1ccccc1-2 | 0 | x | 1.1 | 0% | 2.2* | 0
COc1cccc(Nc2cc(C)nc3nc(C)nn23)c1 | 6 | i | 1.1 | 3% | 0.98 | 4
Cc1ccc(S(=O)(=O)c2c(N)n(/N=C/c3ccco3)c3nc4ccccc4nc23)cc1C | 3 | i | 1.1 | 5% | 3.2* | 11
COc1cc(OC)c(-c2nn3c(-c4cccnc4)nnc3s2)cc1OC | 9 | x | 1.1 | 10% | 3.9* | 10
COc1cccc(CC(NC(C)=O)C(=O)NC2CCN(c3nc(C)cc(C)c3C#N)CC2)c1OC (centres undefined) | 9 | i | 1.1 | 17% | 3* | 12
CS(=O)(=O)N(CC(=O)Nc1cccnc1)c1ccc2c(c1)OCO2 | 3 | i | 1.1 | 2% | 1.1 | 3
CCCC(=O)C1=C(O)C(C(=O)OC)C(C)(C)CC1=Nc1ccncc1 (centres undefined) | 6 | i | 1.1 | 9% | 1.1 | 13
CCOC(=O)c1c(C)n(C)c2ccc(O)c(CN3CCN(C)CC3)c12 | 6 | i | 1 | 4% | 1.1 | 5
O/N=C1/CCc2cccc3cccc1c23 | 5 | i | 1 | 5% | 1.2 | 11
CCc1cc2c(C)cc(=O)oc2cc1OC(=O)C1CCCN1C(=O)OC(C)(C)C (centres undefined) | 10 | x | 1 | 11% | 4.9* | 11
O=C(C1CCC1)N1CCN(Cc2ccccc2)CC1 | 11 | i | 0.94 | 6% | 1.1 | 7
COC(=O)c1ccc(N2C(=O)CC(Sc3n[nH]c(C)n3)C2=O)cc1 (centres undefined) | 11 | i | 1 | 12% | 0.99 | 12
